# Bioassay records (PubChem BioAssay)
# KCNH2 WT inh – inhibitors of human wildtype KCNH2 potassium channel. U2OS, BacMam KCNH2, thallium flux FluxOr; active compounds read low. activity change, % at 1.84 µM. hit rate 0.37% among 340,000. AID 720551;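 active means maximum activity change below -70%; inconclusive means maximum activity change between -70% and -50%; inactive means maximum activity change above -50%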
#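 U2OS cells were transduced with wild-type KCNH2 virus (2.03 x 10^8 / mL) for 4 h at room temperature, then cultured overnight at 37 C. Thallium flux was read with FluxOr dye. Rate constants were normalized to DMSO controls.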
# ClpP mod – qHTS Assay for Activators of ClpP | ATP-dependent Clp protease proteolytic subunit (Bacillus subtilis (strain 168)), P80244 | purified B. subtilis ClpP, FRET peptide cleavage, 20 min | Potency, µM (highest dose often 57.5 µM) | hit rate 1.9% among 340,000 | AID 651965, 2013; active means well fitted falling curve with a large enough effect; inconclusive means small, poorly fitted or top-dose-only effect; inactive means no such curve, though single readings can be large or run the other way; further: the source files actives as falling curves though it sought activators and does not explain the sign; nearly all actives have a fitted effect of over 65% in size
#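 ClpP 10 microg/mL final, pH 8 Tris/KCl buffer with BSA, glycerol, Tween-20; compound pinned in; FRET-FV substrate; RT 20 min; Ex320/Em430; ΔFRET vs ADEP 5.8 microM, DMSO, no enzyme.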
# TRPV1 ag – agonists of human vanilloid receptor 1 (TRPV1). Q8NER1. TRPV1-expressing cells, Fluo-8 calcium influx, agonist mode. activation, % at 8.33 µM. hit rate 0.19% among 320,000; in the data active means activation above about 80%; inconclusive means between about 30% and that limit
#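 TRPV1-expressing cells were cultured overnight at 35.5C and loaded with Fluo-8 calcium dye for 40 to 90 min at room temperature. After a 10 s baseline, compound was added and calcium influx was read kinetically for 3 min (ex 480/em 520 nm).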
# KCNH2 3.1 block – inhibitors of human KCNH2 3.1 potassium channel isoform; hit rate 0.95% among 340,000; U2OS KCNH2 3.1, thallium flux FluxOr; active compounds read low; activity change, % (tested at about 1.8 µM); AID 720553;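 active means maximum activity change below -70%; inconclusive means maximum activity change from -70% to -50%; inactive means maximum activity change above -50%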;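 further: thallium influx rate constant from kinetic fluorescence after stimulation buffer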
#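 Channel expression came from 3.1 mutant virus (1.77 x 10^8 /mL) applied to suspended U2OS cells for 4 h. Flux was tracked with FluxOr dye plus Red40 quencher, and kinetic rate constants normalized to controls.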
# TRPV1 PAM – potentiators of human vanilloid receptor 1 (TRPV1); hit rate 0.02% among 320,000; potentiation, % at 8.33 µM; Q8NER1; TRPV1-expressing cells, Fluo-8 calcium influx, capsaicin EC20 potentiation; AID 540277; in the data active means potentiation above about 80%; inconclusive means between about 30% and that limit
#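 Cells expressing TRPV1 were dye-loaded with Fluo-8 and read kinetically: 10 s baseline, 3 min after compound (agonist portion), then 2 min after EC20 capsaicin (allosteric enhancer portion). Calcium-bound dye fluorescence at 480/520 nm.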
# p53 reactivator – re-activators of mutant p53; hit rate 0.063% among 320,000; H1299 p53-A138V BP100-luciferase reporter, luminescence, 24 h; Potency, µM (highest dose often 92.2 µM), usual class: activators; active means well fitted activation curve with a large enough effect; inconclusive means small, poorly fitted or top-dose-only effect; inactive means no such curve, though single readings can be large or run the other way; further: nearly all actives have a fitted effect of over 45% in size
#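 H1299 (p53-null), stable ts p53-A138V + BP100-Luc; 1000 cells/well, Opti-MEM/10% FBS; cpd 4 pt, 1:5; 24 h, 37 deg C, 5% CO2; detection reagent 10 min RT; luminescence.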
# Numbers stand for hits; . = inactive; ? = inconclusive; / = no result shown. Only some compounds are listed: those with a hit (about 2.6% of all), similar ones and a draw of the others.
SMILES,KCNH2 WT inh,ClpP mod,TRPV1 ag,KCNH2 3.1 block,TRPV1 PAM,p53 reactivator
COc1ccc(N(Cc2cc3cccc(C)c3[nH]c2=O)S(C)(=O)=O)cc1,.,.,.,-82,.,.
Cc1cccc(COc2ccc(-c3cc(C(F)(F)F)n4nc(C)cc4n3)cc2)c1,/,.,/,/,/,/
COc1ccc(OC)c(NC(=O)c2nc(S(=O)(=O)Cc3ccccc3F)ncc2Cl)c1,/,.,/,/,/,/
CSCCC(NC(=O)c1ccco1)C(=O)O (configuration not stated),.,.,.,.,.,.
CC(OC(=O)c1cc2c(ccc3ccccc32)oc1=O)c1nc2ccccc2s1 (configuration not stated),.,2.82µM,.,.,.,.
Cc1cccc(-c2nnc(C3CCN(S(=O)(=O)c4cccc(Cl)c4)CC3)o2)c1,/,.,/,/,/,/
Cc1ccc(NC(=O)c2c(NC(=O)Cc3ccccc3)sc3c2CCCC3)cc1,/,22µM,?,/,.,/
Cc1ccccc1CNC(=O)c1ccc2[nH]c(C)c(C)c2c1,/,.,/,/,/,/
CC(C)(C)C(=O)Nc1ccc2oc(-c3cc(F)c(F)cc3Cl)nc2c1,.,32µM,.,.,.,?
Cc1cc(C)c2oc(-c3cccc(NC(=O)COc4ccc(Cl)cc4C)c3C)nc2c1,/,.,/,/,/,/
CCOC(=O)c1oc2ccccc2c1NC(=O)c1ccccc1OC,.,35µM,.,.,.,.
N#CC(=Cc1ccccn1)c1nc(-c2ccc(Cl)cc2)cs1,.,25.1µM,/,.,/,/
COc1ccc(S(=O)(=O)N(CC(=O)Nc2cccnc2)c2ccc(C)cc2)cc1OC,/,.,/,/,/,/
Cc1nc2nc(-c3ccco3)[nH]n2c(=O)c1Cc1ccccc1,.,28.2µM,.,.,.,.
COc1ccc2oc(-c3ccccc3)c(C(N)=O)c2c1,.,32µM,.,.,.,.
CCN(CC)c1ccc(-c2nnc(SCC(=O)NCc3ccco3)n2C)cc1,/,.,/,/,/,/
Cc1ccc2nc(SCC(=O)NCCc3ccccc3)nc(=O)n2c1,.,28.2µM,.,.,.,.
Cc1ccccc1OC(=O)c1cc(-c2ccc3c(c2)OCCO3)on1,/,31.6µM,/,/,/,/
COc1cccc(OC)c1OCCN1CCN(C(c2ccccc2)c2ccccc2)CC1,?,.,.,-103,.,.
CCC(C)c1ccc2oc(-c3ccc(NC(=O)Cn4cnc5c(=O)n(C)c(=O)n(C)c54)cc3)nc2c1 (configuration not stated),.,11µM,.,.,?,?
COc1cccc(CN2CCN(CC(=O)Nc3ccccc3Cl)CC2)c1,.,14.1µM,.,.,.,.
CCOc1cccc2cc(C(=O)Nc3cc(C)on3)c(=O)oc12,.,.,.,-77,.,.
Cc1c(C(=O)NCc2ccc(Cl)c(Cl)c2)sc(=O)n1Cc1ccc(C(=O)N(C)C)cc1,/,.,/,/,/,/
COc1cc(CN2CCNC(=O)C2CC(=O)N2CCCN(C(C)=O)CC2)cc(OC)c1 (configuration not stated),.,16µM,.,.,.,.
O=C(Nc1ccnn1C1CCN(C/C=C/c2ccccc2)CC1)c1ccccc1,-91,.,.,-91,.,.
SMILES,KCNH2 WT inh,ClpP mod,TRPV1 ag,KCNH2 3.1 block,TRPV1 PAM,p53 reactivator
CC(=O)Nc1ccc(/C=C2\C=Cc3ccccc32)cc1,/,.,/,/,/,/
CC(C)N(C)CCOC(=O)C1COc2ccccc2O1 (configuration not stated),.,.,.,-204,.,.
CC(=O)N1CCCc2cc(S(=O)(=O)NC(C(=O)NC3CCCCC3)C(C)C)ccc21 (configuration not stated),.,16µM,.,.,.,.
CC1(C)Cc2c(C#N)c(NCC3CCCO3)nc(-c3ccco3)c2CO1 (configuration not stated),.,11.2µM,.,.,.,.
Cc1ccc(OCCSc2nc3ccccc3n2CC(=O)O)cc1C,.,.,.,.,95.4,.
COC1=C/C(=C/c2c(N)n3nc(CC(=O)N4CCCC4)sc3nc2=O)C=CC1=O,.,.,.,.,.,.
Cn1c(-c2ccccc2)c(CCO)c2ccccc21,.,28.2µM,.,.,.,.
Cc1ccc(CN2C(=O)c3ccccc3C2c2nnnn2C(C)C)cc1 (configuration not stated),/,.,/,/,/,/
CCN(C(=O)CSc1nc2ccccc2n1CC(=O)Nc1ccccc1C)c1ccccc1,/,.,/,/,/,/
